High-throughput results deposited in PubChem by National Center for Advancing Translational Sciences (NCATS).
An excerpt weighted towards active compounds, which were near 11% of everything screened.
Pf growth 48h: P. falciparum growth inhibition at 48 hours (one generation). P. falciparum luciferase growth in erythrocytes, 48 h. Potency, µM (top dose mostly 28.7 µM), for the others: top-dose activity change, negative = inhibition, usual class: inhibitors. 310,000 tested, 5.9% active. AID 504832
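Luciferase-expressing P. falciparum in infected erythrocytes (2% hematocrit, 0.1% parasitemia final) in RPMI 1640/0.5% Albumax were exposed to compound for 48 hours at 37 C, 5% CO2; growth read as luminescence.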
AmpC inh detg: AmpC beta-lactamase inhibition with detergent present; 370,000 tested, 0.041% active; AID 485294; Potency, µM (series often up to 114 µM), inactives show at the highest dose activity change, negative = inhibition, usual class: inhibitors; AmpC hydrolysis of nitrocefin, absorbance 480 nm, 0.01% Triton;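 further: 0% = no-compound wells and -100% = no-enzyme wells; nearly all actives have a fitted effect of over 25% in size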
Target sequence (P00811 whole entry, looked up): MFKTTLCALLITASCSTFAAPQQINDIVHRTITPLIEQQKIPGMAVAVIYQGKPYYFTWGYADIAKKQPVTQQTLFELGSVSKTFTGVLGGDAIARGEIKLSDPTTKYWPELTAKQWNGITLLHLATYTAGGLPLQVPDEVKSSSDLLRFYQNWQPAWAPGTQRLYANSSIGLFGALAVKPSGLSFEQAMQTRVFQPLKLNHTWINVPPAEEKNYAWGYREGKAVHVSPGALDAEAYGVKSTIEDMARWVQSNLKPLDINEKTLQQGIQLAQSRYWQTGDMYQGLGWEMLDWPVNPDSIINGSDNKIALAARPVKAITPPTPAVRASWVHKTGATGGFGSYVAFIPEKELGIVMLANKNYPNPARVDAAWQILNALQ
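AmpC (5.3 nM in the dispensed reagent) in 20 mM phosphate pH 7.0 with 0.01% (detergent screen) or 0.0001% Triton X-100 was preincubated with compounds for 15 min at room temperature. Nitrocefin was then added from an 800 uM solution, and hydrolysis was followed at 480 nm.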
AmpC inh no detg: blocks E. coli AmpC beta-lactamase in detergent-free assay. P00811. AmpC nitrocefin hydrolysis, absorbance 480 nm, 0.0001% Triton. Potency, µM (titrated, usually from 57.1 µM), inactives show at the highest dose activity change, negative = inhibition, usual class: inhibitors. 330,000 tested, 0.52% active;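 further: plate controls were no compound for no effect and no enzyme for full effect; nearly all actives have a fitted effect of over 20% in size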
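AmpC (5.3 nM in the dispensed reagent) in 20 mM phosphate pH 7.0 with 0.01% (detergent screen) or 0.0001% Triton X-100 was preincubated with compounds for 15 min at room temperature. Nitrocefin was then added from an 800 uM solution, and hydrolysis was followed at 480 nm.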
AMA1-RON2 inh: disrupts binding of P. falciparum AMA1 to RON2; AlphaScreen AMA1-biotinylated RON2 peptide binding; Potency, µM (top dose mostly 58.2 µM), inactives show at the top dose activity change, negative = inhibition, usual class: inhibitors; 360,000 tested, 0.2% active;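 further: 0% = vehicle wells and -100% = peptide control; nearly all actives have a fitted effect of over 45% in size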
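AMA1 (3D7) with his tag at 25 nM final met compounds first, then biotinylated RON2 peptide at 25 nM; detection used donor plus acceptor beads, 10 µg/mL apiece, read by AlphaScreen after 30 min at room temperature.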
Pf growth 96h: P. falciparum growth inhibition at 96 hour, primary screen for plastid delayed-death inhibitors; P. falciparum luciferase reporter growth, 96 h; Potency, µM (highest dose often 28.7 µM), for the others: top-dose activity change, negative = inhibition, most hits filed as inhibitors; 320,000 tested, 6.9% active; AID 504834
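Delayed-death screen, second-generation endpoint: infected erythrocytes, 2% hematocrit, 0.05% parasitemia final; 96 hours at 37 C, 5% CO2; luciferase detection reagent; luminescence decrease equals reduced growth.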
HCV inhibitor: inhibitors of hepatitis C virus infection | 340,000 tested, 3.4% active | AID 651820 | Potency, µM (top dose mostly 41.8 µM), for inactives: top-dose activity change, negative = inhibition, usual class: inhibitors | Huh7.5.1 HCVcc-Cre infection, luciferase reporter, 44 h
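Infectious HCVcc-Cre (~0.5 moi) was added to cells just after compound, with cells seeded 4 h earlier at 1,000 per well. Luciferase activity after 44 h culture reported infection; substrate was incubated 15 min at room temperature before reading.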
The depositor's hits bear a star; i = inactive; ? = inconclusive; nt = no result given; ! = repeats disagree; [ ] = dose if it differs, or a comment. The call rests on the fitted dose curve; in most records, active means well fitted curve in the direction sought with a large enough effect; inconclusive means small, poorly fitted or top-dose-only effect, or another doubt; inactive means no such curve, though single readings can be large; an effect the other way counts as inactive or inconclusive. Unless noted, on the % scale 0 is the no-effect control and ±100 the full control effect; potency means the concentration at half of the fitted maximal effect.

SMILES | Pf growth 48h | AmpC inh detg | AmpC inh no detg | AMA1-RON2 inh | Pf growth 96h | HCV inhibitor
CCCCCCCCCCOC(=O)Cn1c(COc2cccc(C)c2)[n+](C)c2ccccc21 | ? | ? | 169.2% | -9.2% | 5.22µM* | ?
CCOc1ccc(N2CC(c3nc4ccccc4n3CCCOc3ccc(OC)cc3)CC2=O)cc1 (stereo not drawn) | nt | -6.3% | nt | nt | nt | nt
O=C(COC(=O)C1CC(O)CN1S(=O)(=O)c1ccc(Cl)cc1)c1ccccc1 (stereo not drawn) | 14.3% | ? | 17.8% | 15.3% | 49.3% | 3.0%
CCOC(=O)c1ccc(NC(=O)CCc2nc(-c3ccccc3Cl)no2)cc1 | -11.0% | -2.6% | -10.1% | 5.2% | -0.8%[5.75 µM] | 11.2µM*
Cc1ccc(NC(=O)c2ccc(Nc3c([N+](=O)[O-])cc([N+](=O)[O-])cc3[N+](=O)[O-])cc2)cc1 | 5.22µM* | ? | -34.2% | -15.9% | 21.6% | 10µM*
CC1CC(C)CN(CC(=O)NC(c2ccccc2)c2ccccc2)C1 (stereo not drawn) | 11.7µM* | 1.8% | 34.2% | ? | 5.3% | -5.6%
Cc1cccc(OCC(=O)NCc2cc(C)nc3ccccc23)c1 | -12.5% | -6.1% | 17.1% | 10.7% | 9.28µM* | ?
CC(C)N(C(=O)COC(=O)[C@@H]1CC(O)CN1S(=O)(=O)c1ccc(C(C)(C)C)cc1)C(C)C (stereo partly drawn) | 4.15µM* | -10.2% | 210.7% | 6.2% | 6.57µM* | 17.0%
C=CCn1c(SCC(=O)Nc2cc(OC)c(NC(=O)c3ccco3)cc2OC)nnc1-c1ccncc1 | 23.8% | 1.1% | 146.2% | -4.9% | ? | ?
COc1ccccc1C1=CC(=O)C[C@H](c2ccc(Cl)cc2)C1 | 7.38µM* | 1.7% | -9.7% | 35.7% | ? | ?
COC(=O)C1=C(c2ccccc2OCc2ccccc2)C[C@@H]2CC[C@H]1N2C(=O)NCCc1ccc(F)cc1 | 10.4µM* | 6.4% | 22.1% | 13.8% | ? | ?
COc1ccc2c(c1)c(C(O)CN1CCN(Cc3ccc4c(c3)OCO4)CC1)c(C)n2C (stereo not drawn) | ? | -9.1% | 161.4% | -14.4% | ? | ?
COc1cccc(CNC(=O)c2cc(-c3ccc(Cl)cc3)n[nH]2)c1 | nt | -5.1% | nt | nt | nt | nt
O=C1C=C(c2cc(F)ccc2F)C[C@@H](c2ccc(F)cc2)C1 | 2.33µM* | 4.8% | -15.4% | 13.4% | ? | 9.5%
Cc1ccc(NC(=O)C(C)Sc2nc(-c3ccccc3)c(C#N)c(=O)[nH]2)c(C)c1 (stereo not drawn) | nt | 5.9% | nt | nt | nt | nt
COc1ccc(C(=O)n2nc(-c3ccco3)nc2NCc2cccs2)cc1 | nt | 13.4% | nt | nt | nt | nt
CCN(C(=O)Cn1ncc2c1-c1cc(C)ccc1OC2)c1cc(Cl)ccc1OC | nt | 2.9% | nt | nt | nt | nt
CCNC(=O)C(=O)NCC(c1cccs1)S(=O)(=O)c1ccc(C)cc1 (stereo not drawn) | 22.1% | -6.2% | -8.5% | 7.8% | 4.15µM* | 3.7%
COc1ccc(NC(=O)C(=O)NCCc2csc3nc(-c4ccccc4C)nn23)cc1 | nt | 2.0% | nt | nt | nt | nt
CC1Cc2ccccc2N1CC(=O)NC(c1ccccc1)c1ccccc1 (stereo not drawn) | 10.4µM* | -13.6% | -11.3% | ? | 6.57µM* | ?
Cc1cccc(N2CCN(C(=O)C3CCN(C(=O)c4cc5sccc5n4C)CC3)CC2C)c1 (stereo not drawn) | nt | -3.4% | nt | nt | nt | nt
NC(=O)c1ccccc1NC(=O)CCCc1ccccc1 | 65.2% | -12.2% | -15.1% | -5.8% | 8.2% | -7.2%
N#C/C(=C\c1cc(Br)c(O)c(Br)c1)c1nc2ccccc2c(=O)[nH]1 | nt | -1.3% | nt | nt | nt | nt
CCCc1ccc(OCC(=O)Nc2sc(C(=O)OCC)c(C)c2C(=O)OCC)cc1 | nt | 15.7% | nt | nt | nt | nt
COc1ccc(C2c3[nH]c4ccccc4c3CCN2C(=O)Cc2nonc2C)c(F)c1 (stereo not drawn) | 10.4µM* | -3.5% | -14.9% | -11.5% | ? | ?
SMILES | Pf growth 48h | AmpC inh detg | AmpC inh no detg | AMA1-RON2 inh | Pf growth 96h | HCV inhibitor
O=C1c2ccccc2C(=O)c2cc(S(=O)(=O)Nc3ccccc3)ccc21 | -0.5% | -11.8% | 28.2µM* | -29.9% | -15.4% | ?
CCOC(=O)c1cccc(NC(=O)CCc2nc(-c3ccc(C)cc3)no2)c1 | 11.7µM* | -4.1% | -15.5% | -4.1% | 1.04µM* | ?
CCOC(=O)c1ccccc1NC(=O)NCc1cccn1Cc1ccc(F)cc1 | nt | 11.3% | nt | nt | nt | nt
Cc1cn(C)c(CC(=O)N2CCN(c3ccccc3F)CC2)c1C(=O)O | nt | 4.6% | nt | nt | nt | nt
O=C(CSc1ccc2nc(-c3ccccc3)cn2n1)Nc1ccccc1 | nt | -0.8% | nt | nt | nt | nt
CCN1CCN(c2cc(N3CCN(C(=O)c4ccco4)CC3)c3c4c(onc24)-c2ccccc2C3=O)CC1 | ? | -13.1% | 147.0% | 22.4µM* | 29.4% | ?
Cc1oc2c(c1C(=O)NCc1cccc(Br)c1)C1=NCCN1C=N2 | nt | 5.7% | nt | nt | nt | nt
Cc1ccc(NC(=O)c2cccc(NC(=O)N3CCSc4ncccc43)c2)cc1F | nt | 18.3% | nt | nt | nt | nt
Cc1ccc(NC(=O)Nc2ccnc(-c3cccnc3)n2)cc1 | 33.2%[1.15 µM] | -1.8% | -21.1% | -0.6% | ? | 11.2µM*
c1ccc(-c2nnc(C(c3ccccc3)c3ccccc3)o2)cc1 | ? | -7.5% | -22.8% | 1.7% | 7.38µM* | -3.5%
Cc1nc2ccn(Cc3ccccc3)c(=O)c2cc1C(=O)Nc1ccc(F)cc1Cl | nt | 0.8% | nt | nt | nt | nt
CCOC(=O)C1CCN(C(c2cccc(F)c2)c2c(O)cc(C)n(CCOC)c2=O)CC1 (stereo not drawn) | nt | 23.2% | nt | nt | nt | nt
CCOc1ccc(-c2[nH]ncc2-c2ccccc2)c(O)c1 | ? | -7.0% | -47.6% | 116.5% | 7.38µM* | 5.9%
CCCCCCC(=O)Nc1ccc(C(=O)N/N=C/c2cccnc2)cc1 | ? | ? | -15.2% | 6.1% | ? | -18.2%
O=C(Nc1cccc(OCC(=O)N2CCOCC2)c1)c1cccc(Cl)c1 | 60.8% | ? | -3.6% | -4.5% | 9.1% | -6.8%
O=C1CC(c2nc3ccccc3n2Cc2c(F)cccc2Cl)CN1c1cccc(C(F)(F)F)c1 (stereo not drawn) | nt | -1.6% | nt | nt | nt | nt
COc1cccc(CNC(=O)C(=O)NCC(c2ccc3c(c2)OCO3)N2CCOCC2)c1 (stereo not drawn) | nt | -1.3% | nt | nt | nt | nt
CC(C)Cn1[nH]c2c3c(ccc2c1=O)C(=O)c1ccccc1C3=O | 10.4µM* | -2.9% | -34.7% | -8.8% | ? | 11.2µM*
